Experimental data taken from PubChem BioAssay AID1159580 (chemical genetic matrix, 2015).
Among all 5,500 compounds or so, about 2,000 (36%) were called active. Another 18% or so got no clear call; they are omitted. No stated cut-off is given here; in the data, active means normalized growth mostly below about 0.91 (no sharp cut-off); inconclusive means no clear call, values can overlap the other calls; inactive means mostly above about 0.92. The list shows a part of the results.

Test: chemical genetic growth profiling, strain panel (AID 1159580);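 further: tested at 20 µM; growth read once vehicle control cultures reached saturation at 30 °C; 1 = growth at the plate median or of vehicle wells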
Conditions: S. cerevisiae deletion strains, growth OD
[1] = locus YAR019C, strain CDC15, stronger effect = lower value
[2] = locus YBL105C, strain PKC1, stronger effect = lower value
[3] = locus YBR135W, strain CKS1, stronger effect = lower value
[4] = locus YBR136W, strain MEC1, stronger effect = lower value
[5] = locus YBR160W, strain CDC28, stronger effect = lower value
[6] = locus YDL017W, strain CDC7, stronger effect = lower value
[7] = locus YDL028C, strain MPS1, stronger effect = lower value
[8] = locus YDL101C, strain DUN1, stronger effect = lower value
[9] = locus YDL108W, strain KIN28, stronger effect = lower value
[10] = locus YDL132W, strain cdc53, stronger effect = lower value
[11] = locus YDL214C, strain PRR2, stronger effect = lower value
[12] = locus YDR052C, strain DBF4, stronger effect = lower value
[13] = locus YDR054C, strain cdc34, stronger effect = lower value
[14] = locus YDR226W, strain ADK1, stronger effect = lower value
[15] = locus YDR477W, strain SNF1, stronger effect = lower value
[16] = locus YER123W, strain YCK3, stronger effect = lower value
[17] = locus YER133W, strain GLC7, stronger effect = lower value
[18] = locus YFL009W, strain cdc4, stronger effect = lower value
[19] = locus YFL029C, strain CAK1, stronger effect = lower value
[20] = locus YFR003C, strain YPI1, stronger effect = lower value
[21] = locus YFR019W, strain FAB1, stronger effect = lower value
[22] = locus YFR028C, strain CDC14, stronger effect = lower value
[23] = locus YGR040W, strain KSS1, stronger effect = lower value
[24] = locus YGR052W, strain FMP48, stronger effect = lower value
[25] = locus YGR092W, strain DBF2, stronger effect = lower value
[26] = locus YHR030C, strain SLT2, stronger effect = lower value
[27] = locus YHR079C, strain IRE1, stronger effect = lower value
[28] = locus YHR082C, strain KSP1, stronger effect = lower value
[29] = locus YHR205W, strain SCH9, stronger effect = lower value
[30] = locus YIL147C, strain SLN1, stronger effect = lower value
[31] = locus YJL095W, strain BCK1, stronger effect = lower value
[32] = locus YJL128C, strain PBS2, stronger effect = lower value
[33] = locus YJL157C, strain FAR1, stronger effect = lower value
[34] = locus YJR016C, strain ILV3, stronger effect = lower value
[35] = locus YJR066W, strain TOR1 (second series), stronger effect = lower value
[36] = locus YJR066W, strain TOR1, stronger effect = lower value
[37] = locus YKL048C, strain ELM1, stronger effect = lower value
[38] = locus YKL067W, strain YNK1, stronger effect = lower value
[39] = locus YKL101W, strain HSL1, stronger effect = lower value
[40] = locus YKL193C, strain SDS22, stronger effect = lower value
[41] = locus YKL203C, strain TOR2, stronger effect = lower value
[42] = locus YLR113W, strain HOG1, stronger effect = lower value
[43] = locus YLR133W, strain CKI1, stronger effect = lower value
[44] = locus YLR403W, strain SFP1, stronger effect = lower value
[45] = locus YML070W, strain DAK1, stronger effect = lower value
[46] = locus YMR001C, strain CDC5, stronger effect = lower value
[47] = locus YMR205C, strain PFK2 (second series), stronger effect = lower value
[48] = locus YMR277W, strain FCP1, stronger effect = lower value
[49] = locus YNL006W, strain LST8, stronger effect = lower value
[50] = locus YNL020C, strain ARK1, stronger effect = lower value
[51] = locus YNL161W, strain CBK1, stronger effect = lower value
[52] = locus YNL183C, strain NPR1, stronger effect = lower value
[53] = locus YNL207W, strain RIO2, stronger effect = lower value
[54] = locus YNL222W, strain SSU72, stronger effect = lower value
[55] = locus YNL307C, strain MCK1 (second series), stronger effect = lower value
[56] = locus YOL078W, strain AVO1, stronger effect = lower value
[57] = locus YOL136C, strain PFK27, stronger effect = lower value
[58] = locus YOR061W, strain CKA2, stronger effect = lower value
[59] = locus YOR119C, strain RIO1, stronger effect = lower value
[60] = locus YOR231W, strain MKK1, stronger effect = lower value
[61] = locus YOR329C, strain SCD5, stronger effect = lower value
[62] = locus YPL031C, strain PHO85, stronger effect = lower value
[63] = locus YPL153C, strain RAD53, stronger effect = lower value
[64] = locus YPL204W, strain HRR25, stronger effect = lower value
[65] = locus YPL209C, strain IPL1, stronger effect = lower value
[66] = locus YPL256C, strain CLN2, stronger effect = lower value
[67] = locus YPR025C, strain CCL1, stronger effect = lower value
[68] = locus YPR106W, strain ISR1, stronger effect = lower value
[69] = locus YPR111W, strain DBF20, stronger effect = lower value
[70] = strain NNK1, stronger effect = lower value
[71] = strain TSCII, stronger effect = lower value

Measured: normalized growth

Cc1cc(NNC(=O)c2ccccc2Cl)nc2c1c(C)nn2C
inactive: [1] 0.994 | [2] 0.989 | [3] 0.979 | [4] 0.979 | [5] 0.983 | [6] 0.987 | [7] 0.978 | [8] 0.994 | [9] 0.978 | [10] 0.978 | [11] 0.951 | [12] 0.99 | [13] 0.993 | [14] 0.976 | [15] 0.978 | [16] 0.938 | [17] 0.96 | [18] 0.98 | [19] 0.993 | [20] 0.987 | [21] 0.95 | [22] 0.973 | [23] 0.958 | [24] 1.01 | [25] 0.974 | [26] 1.07 | [27] 1.08 | [28] 1.05 | [29] 0.953 | [30] 0.984 | [31] 0.968 | [32] 0.966 | [33] 0.972 | [34] 0.988 | [35] 0.926 | [36] 1.08 | [37] 0.964 | [38] 0.958 | [39] 0.941 | [40] 0.985 | [41] 1.06 | [42] 0.93 | [43] 0.951 | [44] 0.968 | [45] 0.956 | [46] 0.992 | [47] 0.97 | [48] 0.986 | [49] 0.982 | [50] 0.973 | [51] 0.98 | [52] 1.03 | [53] 0.985 | [54] 0.989 | [55] 0.973 | [56] 0.978 | [57] 0.905 | [58] 0.94 | [59] 1.04 | [60] 0.978 | [61] 0.989 | [62] 0.97 | [63] 0.987 | [64] 0.945 | [65] 0.993 | [66] 1.05 | [67] 0.993 | [68] 0.999 | [69] 0.993 | [70] 0.998 | [71] 0.98

O=C(NNc1ccccc1F)c1ccno1
inactive: [1] 0.981 | [2] 0.97 | [3] 0.976 | [4] 0.98 | [5] 0.977 | [6] 0.987 | [7] 0.981 | [8] 0.979 | [9] 0.983 | [10] 0.973 | [11] 0.942 | [12] 0.979 | [13] 0.975 | [14] 0.983 | [15] 0.948 | [16] 0.869 | [17] 0.957 | [18] 0.986 | [19] 0.979 | [20] 0.982 | [21] 0.92 | [22] 0.982 | [23] 0.915 | [24] 1.01 | [25] 0.904 | [26] 0.959 | [27] 0.952 | [28] 0.998 | [29] 0.934 | [30] 0.983 | [31] 0.937 | [32] 0.972 | [33] 0.929 | [34] 0.979 | [35] 0.886 | [36] 1.01 | [37] 0.937 | [38] 0.943 | [39] 0.905 | [40] 0.978 | [41] 1.01 | [42] 0.863 | [43] 0.93 | [44] 0.934 | [45] 0.906 | [46] 0.979 | [47] 0.95 | [48] 0.986 | [49] 0.993 | [50] 0.929 | [51] 0.979 | [52] 0.937 | [53] 0.984 | [54] 0.976 | [55] 0.924 | [56] 0.98 | [57] 0.909 | [58] 0.884 | [59] 0.996 | [60] 0.888 | [61] 0.985 | [62] 0.964 | [63] 0.909 | [64] 0.937 | [65] 0.976 | [66] 0.914 | [67] 0.978 | [68] 0.968 | [69] 0.961 | [70] 0.983 | [71] 0.977
